“And” between values parts separate entries of the source, which are not always exact repeats. Equal values may be shown once. Results filed as inconclusive are left out. A call without a number means that no potency is given here. The source made the active and inactive calls. Calls come from the whole dose curve; as a rule, active = well fitted cell-killing curve with a large enough effect in the repeat runs; inconclusive = weak or mixed curves, or effect the other way; inactive = no such curve, though single readings can be large or run the other way.
Assay: qHTS assay to identify small molecule antagonists of the glucocorticoid receptor (GR) signaling pathway - cell viability counter screen (AID 720693); note: nearly all actives have a fitted effect of over 55% in size
Settings: GR-bla HeLa viability, CellTiter-Glo luminescence, 18 h, with 5 nM dexamethasone present; series mostly up to 58.5 µM
With `O=C(c1ccccc1)C1(O)CCCCC1` the outcome was “inactive”. For `CC1=CCC(O)(C(C)C)CC1` (stereo not given), the outcome was “inactive”. For `CCN(C=O)CC`, the outcome was “inactive”. For `C=CCOCC(O)CO` (stereo not given), the outcome was “inactive”. For `CN(C)CCN(C)CCN(C)C`, the outcome was “inactive”. For `O=Cc1cccc(Br)c1`, the outcome was “inactive”. With `O=S(=O)(O)c1cccc2c(S(=O)(=O)O)cccc12` the outcome was “inactive”. For `c1ccc(Cc2ccccc2)cc1`, the outcome was “inactive”. With `CCCO[Si](OCCC)(OCCC)OCCC` the outcome was “inactive”. With `O=C(c1ccccc1O)c1ccccc1O` the outcome was “inactive”. In the case of `COc1ccc2cc1Oc1cc3c(cc1OC)CC[N+](C)(C)[C@H]3Cc1ccc(cc1)Oc1c(OC)c(OC)cc3c1[C@@H](C2)[N+](C)(C)CC3`, the outcome was “inactive”. For `CC/C=C\CCOC(C)OCC` (stereo not given), the outcome was “inactive”. For `C[N+]12CCC(CC1)C(OC(=O)C(O)(c1ccccc1)c1ccccc1)C2` (stereo not given), the outcome was “inactive”. In the case of `CC(C(=O)O)c1cccc(Oc2ccccc2)c1` (stereo not given), the outcome was “inactive”. With `O=C(CO)[C@@H](O)[C@H](O)[C@@H](O)CO` the outcome was “inactive”. For `CCC1C(=O)OCC1Cc1cncn1C` (stereo not given), the outcome was “inactive”. With `CN1C(C)(C)CC(O)CC1(C)C` the outcome was “inactive”. With `CC(=O)OCC(=O)[C@@]1(O)[C@H](C)C[C@H]2[C@@H]3CCC4=CC(=O)C=C[C@]4(C)[C@@]3(F)[C@@H](O)C[C@@]21C` the outcome was “inactive”. For `[Ca+2]`, the outcome was “inactive”. For `CCN[C@@H]1C[C@H](N)[C@@H](OC2OC(CN)=CCC2N)[C@H](O)[C@H]1O[C@H]1OC[C@](C)(O)[C@H](NC)[C@H]1O` (stereo not given in full), the outcome was “inactive”. With `C=COCC1CCC(COC=C)CC1` (stereo not given) the outcome was “inactive”. For `FB(F)F`, the outcome was “inactive”. In the case of `C[C@H]1C[C@H]2[C@@H]3CCC4=CC(=O)C=C[C@]4(C)[C@H]3C(=O)C[C@]2(C)[C@@]1(O)C(=O)CO`, the outcome was “inactive”. For `O=S(=O)(O)c1cccc(S(=O)(=O)O)c1`, the outcome was “inactive”. For `CC(=O)Nc1ccc(OCC(O)CNC(C)C)cc1` (stereo not given), the outcome was “inactive”. In the case of `CN1[C@@H]2CC[C@H]1CC(OC(=O)C(O)c1ccccc1)C2` (stereo not given in full), the outcome was “inactive”. In the case of `CC(C)(C#N)Nc1nc(Cl)nc(NC2CC2)n1`, the outcome was “inactive”. In the case of `Cc1nc2ccc(CN(C)c3ccc(C(=O)N[C@@H](CCC(=O)O)C(=O)O)s3)cc2c(=O)[nH]1`, the outcome was “inactive”. In the case of `CNC(=O)Nc1ccc(Cl)c(Cl)c1`, the outcome was “inactive”. With `CC(N)C12CC3CC(CC(C3)C1)C2` (stereo not given) the outcome was “inactive”. With `CC(C)C[C@@H](N)C(=O)O` the outcome was “inactive”. For `CCN1CCOCC1`, the outcome was “inactive”. With `CC1=NS(=O)(=O)c2cc(Cl)ccc2N1` the outcome was “inactive”. For `CC(=O)C1CCCCC1=O` (stereo not given), the outcome was “inactive”. In the case of `C[N+]1(CC2COC(c3ccccc3)(c3ccccc3)O2)CCCCC1` (stereo not given), the outcome was “inactive”.

Assay: qHTS assay for identifying genotoxic compounds that show differential cytotoxicity against isogenic chicken DT40 cell lines with known DNA damage response pathways - wild type cell line (AID 743012); note: nearly all actives have a fitted effect of over 60% in size; note: potency is the fitted concentration of half-maximal effect
Settings: DT40 wild type chicken cells viability, CellTiter-Glo, 40 h; series mostly up to 68.4 µM
Method in brief: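 Endpoint: CellTiter-Glo luminescence, 30 min RT. Cells: wild type DT40, 300/well. Exposure: compounds in DMSO, 40 h, 37 C/5% CO2, after ~0.5 h pre-incubation.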
With `O=C(c1ccccc1)C1(O)CCCCC1` the Potency was “inactive”. With `CC1=CCC(O)(C(C)C)CC1` (stereo not given) the Potency was “inactive”. With `CCN(C=O)CC` the Potency was “inactive”. With `C=CCOCC(O)CO` (stereo not given) the Potency was “inactive”. For `CN(C)CCN(C)CCN(C)C`, the Potency was “inactive”. For `O=Cc1cccc(Br)c1`, the Potency was “inactive”. With `O=S(=O)(O)c1cccc2c(S(=O)(=O)O)cccc12` the Potency was “inactive”. With `c1ccc(Cc2ccccc2)cc1` the Potency was “inactive”. In the case of `CCCO[Si](OCCC)(OCCC)OCCC`, the Potency was “inactive”. For `O=C(c1ccccc1O)c1ccccc1O`, the Potency was “inactive”. In the case of `COc1ccc2cc1Oc1cc3c(cc1OC)CC[N+](C)(C)[C@H]3Cc1ccc(cc1)Oc1c(OC)c(OC)cc3c1[C@@H](C2)[N+](C)(C)CC3`, the Potency was “inactive”. For `CC/C=C\CCOC(C)OCC` (stereo not given), the Potency was “inactive”. For `C[N+]12CCC(CC1)C(OC(=O)C(O)(c1ccccc1)c1ccccc1)C2` (stereo not given), the Potency was “inactive”. For `CC(C(=O)O)c1cccc(Oc2ccccc2)c1` (stereo not given), the Potency was “inactive”. With `O=C(CO)[C@@H](O)[C@H](O)[C@@H](O)CO` the Potency was “inactive”. In the case of `CCC1C(=O)OCC1Cc1cncn1C` (stereo not given), the Potency was “inactive”. With `CN1C(C)(C)CC(O)CC1(C)C` the Potency was “inactive”. For `CC(=O)OCC(=O)[C@@]1(O)[C@H](C)C[C@H]2[C@@H]3CCC4=CC(=O)C=C[C@]4(C)[C@@]3(F)[C@@H](O)C[C@@]21C`, the Potency was “inactive”. For `[Ca+2]`, the Potency was “inactive”. With `CCN[C@@H]1C[C@H](N)[C@@H](OC2OC(CN)=CCC2N)[C@H](O)[C@H]1O[C@H]1OC[C@](C)(O)[C@H](NC)[C@H]1O` (stereo not given in full) the Potency was “inactive”. For `C=COCC1CCC(COC=C)CC1` (stereo not given), the Potency was “inactive”. For `FB(F)F`, the Potency was “inactive”. With `C[C@H]1C[C@H]2[C@@H]3CCC4=CC(=O)C=C[C@]4(C)[C@H]3C(=O)C[C@]2(C)[C@@]1(O)C(=O)CO` the Potency was “inactive”. For `O=S(=O)(O)c1cccc(S(=O)(=O)O)c1`, the Potency was “inactive”. In the case of `CC(=O)Nc1ccc(OCC(O)CNC(C)C)cc1` (stereo not given), the Potency was “inactive”. With `CN1[C@@H]2CC[C@H]1CC(OC(=O)C(O)c1ccccc1)C2` (stereo not given in full) the Potency was “inactive”. With `CC(C)(C#N)Nc1nc(Cl)nc(NC2CC2)n1` the Potency was “inactive”. For `Cc1nc2ccc(CN(C)c3ccc(C(=O)N[C@@H](CCC(=O)O)C(=O)O)s3)cc2c(=O)[nH]1`, the Potency was 3.8 nM (active) and 7.5 nM (active). In the case of `CNC(=O)Nc1ccc(Cl)c(Cl)c1`, the Potency was “inactive”. For `CC(N)C12CC3CC(CC(C3)C1)C2` (stereo not given), the Potency was “inactive”. In the case of `CC(C)C[C@@H](N)C(=O)O`, the Potency was “inactive”. For `CCN1CCOCC1`, the Potency was “inactive”. With `CC1=NS(=O)(=O)c2cc(Cl)ccc2N1` the Potency was “inactive”. In the case of `CC(=O)C1CCCCC1=O` (stereo not given), the Potency was “inactive”. For `C[N+]1(CC2COC(c3ccccc3)(c3ccccc3)O2)CCCCC1` (stereo not given), the Potency was 26.6 µM (active).
